This note sets out measurements from PubChem BioAssay (NCATS).

Inconclusive results are not listed. Entries that show only a call come without a potency. The source made the active and inactive calls. Calls follow the shape of the full dose curve.

Chain of Vitamin D3 receptor (Homo sapiens) (P11473 whole entry, looked up): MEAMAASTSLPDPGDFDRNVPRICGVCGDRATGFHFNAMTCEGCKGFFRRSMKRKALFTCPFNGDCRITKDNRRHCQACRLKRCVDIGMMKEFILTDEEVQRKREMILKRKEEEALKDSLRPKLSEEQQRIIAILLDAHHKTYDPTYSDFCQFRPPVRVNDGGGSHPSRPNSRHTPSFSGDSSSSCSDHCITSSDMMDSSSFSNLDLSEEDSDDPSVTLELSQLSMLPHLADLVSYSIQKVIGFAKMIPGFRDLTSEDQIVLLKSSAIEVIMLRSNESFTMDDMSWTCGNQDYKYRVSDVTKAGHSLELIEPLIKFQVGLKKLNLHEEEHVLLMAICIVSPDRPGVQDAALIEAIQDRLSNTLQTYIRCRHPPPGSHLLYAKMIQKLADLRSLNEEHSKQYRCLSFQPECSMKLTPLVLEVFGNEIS

In the test the target is Vitamin D3 receptor (Homo sapiens) (UniProt P11473). In words: qHTS assay for small molecule antagonists of vitamin D receptor signaling (AID 588541). To be noted: HEK293T VDR-UAS-bla, beta-lactamase ratio, antagonist mode; series mostly up to 76.7 µM. An excerpt:
NIH Chemical Genomics Center [NCGC]
U.S. Environmental Protection Agency [EPA]
National Institutes of Environmental Health Sciences [NIEHS]
National Toxicology Program [NTP]
The Vitamin D receptor (VDR) is a member of nuclear hormone receptor superfamily and it plays a critical role in calcium homeostasis and bone metabolism. It plays a role in inducing cell differentiation, inhibiting cell growth and in thrombogenicity. So, VDR that mediates these effects represents a pharmacological target in prevention and treatment of hyperproliferative malignancies, such as cancer and psoriasis, cardiovascular, immunological, inflammatory and renal diseases etc.
NCGC Assay Protocol Summary
Using a beta-lactamase reporter-gene under control of Vitamin D receptor (VDR) response element, a cell-based assay [GeneBLAzer (VDR -UAS-bla assay developed by Invitrogen] was used to measure VDR ligands signaling. GeneBLAzer VDR -UAS-bla HEK293T cells were used with assay medium containing 2% charcoal-stripped FBS. The assay was performed in clear bottom black Greiner 1536-well plates. Library compounds were measured for their ability to inhibit the reporter gene activity. Compounds were screened in a titration series in 1536-well format. The fluorescence intensity (405 nm excitation, 460/530 nm emission) was measured using an EnVision plate reader. Data was normalized relative to 1-alpha,25-Dihydroxy vitaminD3 control (50 nM, 100%) and DMSO only wells (basal, 0%). Concentration-response titration points for each compound were fitted to the Hill equation yielding concentrations of half-maximal inhibition (IC50) and maximal response (efficacy) values.
qHTS protocol for VDR beta-lactamase assay in antagonist mode
[Step] [Parameter] [Value] [Description]
1. Reagent; 5 uL; 2000 cells/well
2. Incubation; 37 C for 5 hrs
4. Controls (DMSO); 23 nL,
5. Agonist (Stimulator); 1uL; 1-alpha,25-Dihydroxy vitaminD3 at 50 nM and 3 nM final concentrations
6. Incubation; 37 C for 16 hrs
7. Detection reagent; 1 uL of CCF4-dye
8. Incubation; RT for 2 hrs
9. Detection; Fluorescence; Envision plate reader
As to `OC(c1ccc(Cl)cc1)(c1ccc(Cl)cc1)C(Cl)(Cl)Cl`, the Potency result is “inactive”.
The value for `CCCOc1nn(C(=O)NS(=O)(=O)c2ccccc2C(=O)OC)c(=O)n1C` was “inactive”; that for `CCOP(=S)(OCC)OC(Cl)C(Cl)(Cl)Cl` (stereo not given) was “inactive”.
The value for `COc1cccc(C(=O)NN(C(=O)c2cc(C)cc(C)c2)C(C)(C)C)c1C` was “inactive”; that for `CCCCCCCCCCCCN(C)C` was “inactive”; that for `CCCC1COC(Cn2cncn2)(c2ccc(Cl)cc2Cl)O1` (stereo not given) was “inactive”.
The value for `CC1(C)[C@H](C(=O)O[C@H](C#N)c2cccc(Oc3ccccc3)c2)[C@@H]1/C=C(\Cl)C(F)(F)F` was “inactive”; that for `COc1ccc(O)c(C(C)(C)C)c1` was “inactive”; that for `C#CCN1C(=O)COc2cc(F)c(N3C(=O)C4=C(CCCC4)C3=O)cc21` was “inactive”.
On to `C#CCC1=C(C)[C@H](OC(=O)[C@H]2[C@H](C=C(C)C)C2(C)C)CC1=O`, for which the Potency result is “inactive”.
The result for `O=[N+]([O-])Nc1nccn1Cc1ccc(Cl)nc1` reads “inactive”.
The value for `CCOP(=S)(OCC)SCSP(=S)(OCC)OCC` was “inactive”; that for `C=CC(=O)OCC(CO)(COC(=O)C=C)COC(=O)C=C` was 7.08 µM (active); that for `CCOP(N)(=O)Oc1ccc(SC)c(C)c1` (stereo not given) was “inactive”.
The result for `CCOP(=S)(Oc1cnc(C(C)(C)C)nc1)OC(C)C` (stereo not given) reads “inactive”; that for `CCOP(=O)(OCC)SCSP(=S)(OCC)OCC`, “inactive”.
As for `Cc1c(F)c(F)c(COC(=O)C2C(/C=C(\Cl)C(F)(F)F)C2(C)C)c(F)c1F` (stereo not given), the Potency entry is “inactive”.
The result for `CC(=NC#N)N(C)Cc1ccc(Cl)nc1` reads “inactive”.
The result for `O=P(O)(O)CN(CP(=O)(O)O)CP(=O)(O)O` reads “inactive”; that for `O=P(Oc1ccccc1)(Oc1ccccc1)Oc1ccccc1`, “inactive”.
The value for `O=[N+]([O-])c1cc(C(F)(F)F)cc([N+](=O)[O-])c1Cl` was “inactive”; that for `Cc1cnc(C2=NC(C)(C(C)C)C(=O)N2)c(C(=O)O)c1` (stereo not given) was “inactive”; that for `CC(C)OC(=O)C(O)(c1ccc(Br)cc1)c1ccc(Br)cc1` was “inactive”.
In the case of `CCC(C)(CC)c1cc(NC(=O)c2c(OC)cccc2OC)on1`, the Potency result was “inactive”.
As to `Clc1ccc([C@]2(Cn3cncn3)C[C@H](Br)CO2)c(Cl)c1`, the Potency result was “inactive”.
As for `CCOS(=O)(=O)OCC`, the Potency result was “inactive”.
For the compound `CCC(C)c1cc([N+](=O)[O-])cc([N+](=O)[O-])c1O` (stereo not given), the Potency result was “inactive”.
`CNC(=O)Oc1cccc(N=CN(C)C)c1`: the Potency result is “inactive”.
On to `O=C(O)C1(O)c2ccccc2-c2ccc(Cl)cc21` (stereo not given), for which the Potency result is “inactive”.
Regarding `O=S(=O)(c1ccc(Cl)cc1)c1cc(Cl)c(Cl)cc1Cl`, the Potency entry was “inactive”.
The result for `CCOP(=S)(OCC)SC(CCl)N1C(=O)c2ccccc2C1=O` (stereo not given) reads “inactive”; that for `CC(C1CC1)C(O)(Cn1cncn1)c1ccc(Cl)cc1` (stereo not given), “inactive”; that for `COP(=O)(OC)OC(Br)C(Cl)(Cl)Br` (stereo not given), 44.7 µM (active).
The result for `CCOP(=S)(OCC)SCn1nnc2ccccc2c1=O` reads “inactive”; that for `CCOP(=S)(OCC)SCCl`, “inactive”; that for `C=CC1(C)OC(=O)N(c2cc(Cl)cc(Cl)c2)C1=O` (stereo not given), “inactive”.
The value for `CCOP(=O)(OCC)SCCSCC` was “inactive”.
`CCc1cc(C)cc(CC)c1-c1c(OC(=O)C(C)(C)C)n2n(c1=O)CCOCC2`: the Potency result was “inactive”.
In the case of `CC1(C(=O)Nc2ccc(O)c(Cl)c2Cl)CCCCC1`, the Potency entry was “inactive”.
On to `CCc1cnc(C2=NC(C)(C(C)C)C(=O)N2)c(C(=O)O)c1` (stereo not given), for which the Potency entry was “inactive”.
